High-throughput results deposited in PubChem BioAssay by The Scripps Research Institute Molecular Screening Center.
SMARCA2 act – SMARCA2 (BRM) function activators, primary screen, cell-based, luminescence, high throughput. MG213 cells, MMTV-luciferase reporter, dexamethasone, overnight. activation, % at 9.1 µM. actives 1% (n = 370,000); in the data active means activation above about 7.8%;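 further: 0% = vehicle wells and 100% = reference activator wells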
DAX1 inh-1 – DAX1 (NR0B1) inhibitors on StAR promoter, primary screen, cell-based, luminescence, SF-1 (NR5A1), full-length DAX-1; HEK293T StAR-luciferase reporter, SF-1/DAX-1 repression relief; inhibition, % at 6.8 µM; actives 1.1% (n = 370,000); AID 652010, 2013;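 active means inhibition above the mean over all tested compounds plus 3 SD, cut at about 3.6% in these data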;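 further: 0% = DAX-1 cells with DMSO and 100% = cells lacking DAX-1 with DMSO; higher inhibition means more luminescence from relief of DAX-1 repression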
hcDAF-12 act – H. contortus DAF-12 nuclear receptor activators, primary screen, cell-based, luminescence, HEK293, lit1-tk-luc reporter; HEK293 hcDAF-12 lit1-tk-luc reporter; 0% DMSO, 100% Δ7-dafachronic acid; activation, % at 6.8 µM; actives 1.4% (n = 370,000); AID 652067, 2013;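 active means activation above the mean of all tested compounds plus 3 SD, cut at about 5.5% in these data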;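 further: 100% = response to 3 µM Δ7-dafachronic acid high control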
ssDAF12 agonist – S. stercoralis DAF-12 nuclear receptor activators, primary screen, cell-based, luminescence, HEK293, GRIP1 co-expression, lit1-tk-luc. Nuclear hormone receptor DAF-12 (Strongyloides stercoralis). HEK293 ssDAF-12/GRIP1 lit1-tk-luc reporter; % of 3 µM dafachronic acid response. activation, % at 6.8 µM. actives 1% (n = 370,000). AID 652126, 2013;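 active means activation above the mean over all tested compounds plus 3 SD, cut at about 0.9% in these data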;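 further: 0% = DMSO-only wells and 100% = 3 µM delta7-dafachronic acid wells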
DAX1 inh-2 – DAX1 (NR0B1) inhibitors, primary screen, cell-based, HEK293, Gal4-DAX1, luciferase luminescence; inhibition, % at 6.75 µM; Nuclear receptor subfamily 0 group B member 1 (Homo sapiens), P51843; AID 504766, 2011; actives 0.99% (n = 340,000); HEK293 Gal4-DAX1 luciferase reporter;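 active means inhibition above the mean over all tested compounds plus 3 SD, cut at about 4.2% in these data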;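 further: 0% = DAX1-transfected cells with DMSO and 100% = empty-vector control cells with DMSO; inhibition shows as a rise in luminescence from relieved DAX1 repression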
hgDAF-12 ag – H. glycines DAF-12 receptor agonists, primary screen, cell-based, luminescence, HEK293, GAL4 fusion, UAS-luciferase; actives 1.8% (n = 370,000); HEK293 GAL4-hgDAF12 UAS-luciferase reporter, agonist luminescence; normalized to butyrate control; Nuclear hormone receptor DAF-12 (Heterodera glycines), GAL4 fusion; activation, % at 6.8 µM;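 active means activation above a cutoff set at the mean of all screened compounds plus 3 SD, cut at about 10% in these data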;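 further: 0% = DMSO wells and 100% = sodium butyrate wells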
LXR ag – LXR agonists, Gal4 luciferase reporter, confirmation, counter-screen for hcDAF-12 agonist project, cell-based, luminescence, HEK293, H. contortus campaign | shares compounds with hcDAF-12 act | HEK293 Gal4-LXR tk-luc reporter, 24 h; normalized: DMSO 0%, positive control 100% | activation, % at 6.8 µM | 3,400 tested, under 10 active | AID 743027, 2013;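 active means mean percent activation of the reporter above a cutoff set as the average over tested compounds plus their standard deviation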
Target sequence (P55055 whole entry, looked up, the tested form may be a part): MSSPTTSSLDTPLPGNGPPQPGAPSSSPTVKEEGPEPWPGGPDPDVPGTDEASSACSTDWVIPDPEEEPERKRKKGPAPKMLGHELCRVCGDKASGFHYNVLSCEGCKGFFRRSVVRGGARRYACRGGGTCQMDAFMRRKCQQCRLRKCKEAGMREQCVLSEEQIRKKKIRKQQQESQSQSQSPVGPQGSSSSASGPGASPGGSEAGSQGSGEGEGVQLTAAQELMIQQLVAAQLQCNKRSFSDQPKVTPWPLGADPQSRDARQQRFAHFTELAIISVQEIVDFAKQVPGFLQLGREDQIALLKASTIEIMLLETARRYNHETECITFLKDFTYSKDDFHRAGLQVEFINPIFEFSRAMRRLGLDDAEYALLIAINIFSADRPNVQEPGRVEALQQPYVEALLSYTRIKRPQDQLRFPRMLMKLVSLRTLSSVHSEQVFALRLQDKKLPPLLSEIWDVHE
hcDAF12 conf – H. contortus DAF-12 receptor agonists, confirmation, cell-based, luminescence, HEK293, lit1-tk-luc, triplicate; shares compounds with hcDAF-12 act; HEK293 hcDAF-12 lit1-tk-luc reporter; % of Δ7-dafachronic acid response; activation, % at 6.8 µM; actives 61% (n = 3,400); AID 743032, 2013;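 active means mean activation across triplicate tests above the threshold derived from the earlier primary screen, cut at about 5.5% in these data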;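 further: 0% = DMSO only wells and 100% = 3 µM Δ7-dafachronic acid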
* = called active by the depositor; . = no result given. Only some compounds are listed: those with a hit (about 4.8% of all), similar ones and a draw of the others.

SMILES | SMARCA2 act | DAX1 inh-1 | hcDAF-12 act | ssDAF12 agonist | DAX1 inh-2 | hgDAF-12 ag | LXR ag | hcDAF12 conf
COc1ccccc1CNC(=O)COC(=O)c1cc(C)oc1C | 3 | -1 | -1 | -1 | 2 | -2 | . | .
Cc1ccc(C(=O)C(C)OC(=O)c2ccc(Cl)nc2)cc1 (stereo not given) | -2 | 0 | 0 | -1 | 1 | 1 | . | .
COc1ccc(CNC(=O)C(=O)c2cn(CC(=O)N3CCOCC3)c3ccccc23)cc1 | 4 | 0 | -1 | 0 | 1 | 1 | . | .
CC1CC(C)(C)NC(=S)N1CCC(=O)NCc1ccc(F)cc1 (stereo not given) | -3 | 1 | -1 | -2 | 0 | -2 | . | .
N#C/C(=C(/O)CN1CCCC1)c1nc(-c2ccccc2)cs1 | 0 | 3 | 8.8* | 1 | 5.3* | 12* | 0 | 5
O=C(Nc1cccnc1Cl)c1cc2ccccc2o1 | 4 | 3 | 9.3* | 2.8* | 4.2* | 12* | 1 | 5
CCOc1ccc(NS(=O)(=O)c2ccc3c(c2)N(C(C)=O)CCO3)cc1 | 0 | -1 | -1 | -1 | 0 | -3 | . | .
COc1ccc(-n2nc(C(=O)NCC(=O)N3CCCCC3)c3ccccc3c2=O)cc1 | 3 | 0 | 0 | -1 | 1 | 0 | . | .
O=C(NCCc1ccccc1)C1CCC(=O)N(CCCN2CCCC2=O)C1 (stereo not given) | -1 | 0 | 7.8* | 1.9* | 1 | 1 | 0 | 1
Nc1ccc(-c2c3ccc(=O)cc-3oc3cc(O)ccc23)c(C(=O)O)c1 | . | . | . | . | 0 | . | . | .
COc1nc(-c2ccccc2)nc(-c2ccccc2)c1C | -2 | 0 | -1 | -2 | . | 0 | . | .
O=C(Nc1nccs1)c1cnc2sccn2c1=O | 6 | 2 | 8.5* | 1.5* | 1 | 9 | 0 | 7.6*
Cc1oncc1-c1csc(-c2ccccc2Cl)n1 | 2 | 0 | -1 | -2 | 1 | 7 | . | .
CCOC(=O)N1CCN(C(=O)CSc2nc3c([nH]c4ccccc43)c(=O)n2CC)CC1 | 1 | -5 | 8.3* | 0 | 0 | 1 | 0 | 1
CC(C)CC1c2[nH]c3ccccc3c2CCN1C(=O)c1cnccn1 (stereo not given) | 4 | 1 | 9.6* | 0.9* | . | 5 | 1 | 12*
O=C1c2ccccc2CCC12N=NCC2c1ccc(Cl)cc1 (stereo not given) | 2 | 1 | 7.4* | 0 | -3 | 4 | 0 | 5
Oc1ccccc1OCc1nc2ccccc2s1 | 7 | 3 | 7.1* | 1.4* | 2 | 11* | 1 | 6.2*
CCc1nc2c(OCc3ccc(C(F)(F)F)cc3)cccn2c1N(C)C(=O)c1ccncc1 | 5 | -1 | 1 | -1 | . | -4 | . | .
CC(=O)N1N=C(c2ccccc2O)OC1(C)CC(=O)Nc1ccccc1 (stereo not given) | -1 | 0 | 6.8* | 0 | 4 | -1 | 0 | 4
CC(C)CNC(=O)CSc1nnc2ccccn12 | -2 | 0 | 2 | -1 | -1 | 0 | . | .
CCN(CC)CCCCCOc1ccccc1OC | -1 | 1 | 1 | -1 | -1 | 4 | . | .
CCOC(=S)NC(=O)c1sc2ccccc2c1Cl | 2 | 0 | 0 | -1 | 0 | 2 | . | .
CCOC(=O)c1cnc2c(-c3ccccc3)c(C)nn2c1N | 4 | 0 | -1 | -1 | 1 | 3 | . | .
COC(=O)[C@]12C=CCN1[C@H](c1ccccc1)c1c(c3ccccc3n1S(=O)(=O)c1ccc(C)cc1)C2 | -4 | 0 | 4 | 0 | . | 5 | . | .
COc1ccc(C(C)(C)C)cc1NC(=O)CNc1cccc2ccccc12 | -6 | 0 | 7.6* | -1 | -1 | -3 | 0 | 0
SMILES | SMARCA2 act | DAX1 inh-1 | hcDAF-12 act | ssDAF12 agonist | DAX1 inh-2 | hgDAF-12 ag | LXR ag | hcDAF12 conf
O=C(c1ccc2c(c1)OCO2)N1CCc2ccccc21 | 2 | 1 | 7.1* | 1.1* | -2 | 3 | 0 | 4
COc1ccccc1OCCOc1ccc(/C=C2/C(=N)N3OC(C)=CC3=NC2=O)cc1OC | 0 | -1 | 7.3* | -1 | -1 | 5 | -1 | -3
O=C(Cn1cc(SCc2ccccc2Cl)c2ccccc21)N1CCOCC1 | 3 | 1 | 11* | -1 | -1 | 6 | 0 | 5
O=C(Nc1ccccc1)n1cc(-c2ccccn2)c(N2CCOCC2)n1 | -2 | 1 | 7.2* | 2.2* | 0 | 6 | 0 | 4
CCc1ccc(C(=O)Cn2ccsc2=N)cc1 | 5 | 3 | 19* | 2.1* | 3 | 20* | 2 | 12*
O=C(NCC(=O)N1CCOCC1)c1ccc(Br)cc1 | -1 | 0 | 1 | -1 | 1 | -1 | . | .
Cc1cc(NC(=O)CSc2nnc(-c3ccncc3)n2-c2ccccc2)no1 | 0 | 1 | 0 | -1 | -1 | -2 | . | .
Oc1cccc(C=NCc2ccccc2)c1 | -2 | 0 | 0 | -1 | -1 | -1 | . | .
Cc1c(C(=O)/C=C/c2cccs2)oc2ccc(F)cc12 | 2 | 0 | 8.3* | 0 | 2 | 12* | 1 | 14*
Cc1cccc(/C=C2\CCC(=C3SCCCS3)C2=O)c1 | 4 | 2 | 7.5* | -1 | -4 | 9 | 1 | 7.6*
Cc1cc2ccccc2n1CCNC(=O)c1ccc(S(=O)(=O)N2CCCCC2)cc1 | 0 | 1 | 7.5* | -1 | -1 | 0 | 0 | 0
COc1ccccc1C(=O)N/N=C(\C)CC(=O)Nc1ccccn1 | 0 | 0 | 7.3* | 0 | -1 | 3 | 0 | 6.0*
O=C(N1CCOCC1)N1CC[C@H]2[C@H](CCCN2Cc2ccccc2)C1 | -1 | 0 | -2 | -1 | . | 0 | . | .
